KCNQ2 block – rat KCNQ2 potassium channel inhibitors, primary screen, cell-based, CHO-K1, FluxOR thallium flux, B-score; Potassium voltage-gated channel subfamily KQT member 2 (Rattus norvegicus), O88943; AID 2156, 2009; 310,000 compounds, 1.1% hits; 20 min; stronger effect = lower value; B-score at 10 µM;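 active means fluorescence ratio B-score at most minus 3 library SDs, with starting brightness B-score within 2 library SDs, cut at about -5.5 in these data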
KCNQ2 pot – potentiators of rat KCNQ2 potassium channel; Potassium voltage-gated channel subfamily KQT member 2 (Rattus norvegicus), O88943; CHO-K1 KCNQ2, FluxOR thallium flux fluorescence; stronger effect = higher value; AID 2239, 2010; B-score at 10 µM; 310,000 compounds, 0.54% hits;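 active means fluorescence ratio B-score at least 3 SD of library B-scores, with initial fluorescence B-score within 3 of them, cut at about 5.3 in these data; same plate scores as AID 2156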;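 further: B-score of peak minus minimum over baseline fluorescence ratio after K+ and Tl+ stimulus; positive B-score means potentiation of KCNQ2 with more thallium influx and brighter signal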
KCNQ2 inh conf – rat KCNQ2 potassium channel inhibitors, confirmation, cell-based, thallium flux; shares compounds with KCNQ2 block; KCNQ2-expressing cells, inhibition; stronger effect = lower value; activity change, negative = inhibition, % at 10 µM; 1,000 compounds, 57% hits
KCNQ1 spec – human KCNQ1 channel inhibition, counter-screen for KCNQ2 inhibitor project, cell-based, FluxOR thallium flux. activity change, negative = inhibition, % at 10 µM. 1,000 compounds, 15% hits. AID 493026, 2011. shares compounds with KCNQ2 block. KCNQ1-expressing cells, FluxOR thallium flux fluorescence; stronger effect = lower value;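 active means activity change at least 3 SD of negative controls below their mean in both duplicate wells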;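 further: CHO cells stably transfected with KCNQ1 and depolarized by potassium stimulus; peak minus minimum fluorescence over baseline after thallium addition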
Target sequence (P51787 whole entry, looked up): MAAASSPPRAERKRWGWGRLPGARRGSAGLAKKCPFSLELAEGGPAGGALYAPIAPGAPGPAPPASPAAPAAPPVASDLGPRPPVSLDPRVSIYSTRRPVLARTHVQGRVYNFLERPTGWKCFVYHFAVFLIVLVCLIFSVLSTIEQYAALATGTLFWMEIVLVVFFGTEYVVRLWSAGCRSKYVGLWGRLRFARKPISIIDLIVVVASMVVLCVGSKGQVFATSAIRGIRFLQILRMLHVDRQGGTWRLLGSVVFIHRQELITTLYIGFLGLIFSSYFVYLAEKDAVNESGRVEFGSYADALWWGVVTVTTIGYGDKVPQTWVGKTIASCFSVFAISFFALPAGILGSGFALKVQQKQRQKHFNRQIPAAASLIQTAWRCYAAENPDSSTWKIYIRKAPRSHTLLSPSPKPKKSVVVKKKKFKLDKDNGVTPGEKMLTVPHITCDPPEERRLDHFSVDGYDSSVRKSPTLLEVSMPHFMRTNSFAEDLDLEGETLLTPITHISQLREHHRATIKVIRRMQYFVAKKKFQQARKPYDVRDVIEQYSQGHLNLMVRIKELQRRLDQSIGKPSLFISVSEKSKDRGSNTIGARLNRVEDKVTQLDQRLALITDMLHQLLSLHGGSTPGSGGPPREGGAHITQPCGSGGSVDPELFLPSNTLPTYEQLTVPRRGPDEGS
CHO parental ctr – thallium flux change in parental CHO cells, counter-screen for KCNQ2 inhibitor project; shares compounds with KCNQ2 block; activity change, % at 10 µM; 1,000 compounds, 14% hits; stronger effect = lower value
KCNQ2 patch conf – rat KCNQ2 channel inhibitors, confirmation, cell-based, automated patch clamp, single concentration; shares compounds with KCNQ2 block; KCNQ2-expressing cells, automated patch clamp current; calls only at 10 µM; 550 compounds, 49% hits; AID 588531, 2011
Large screens that a line does not name were inactive (follow-up assays come after a bar, where shown). Rows were chosen to be rich in hits. Some 1.6% of all compounds tested hit in one or more screens of this group. Unless noted, how the calls were made is not given here.

C/C=C/c1ccc(OCC(O)CN2CCCCC2CC)c(OC)c1 (configuration not stated)	none (no result: KCNQ2 pot)
Cc1ccc(C(=O)Oc2ccc3ccc(=O)oc3c2)cc1	none (no result: KCNQ2 pot)
Clc1ccc(CSc2cc3c(nn2)-c2ccccc2CC3)cc1	KCNQ2 block -10.4 | KCNQ2 inh conf -37.5% | KCNQ1 spec -41.0% | CHO parental ctr -28.5% | KCNQ2 patch conf inactive
COc1ccc(C(=O)N/N=C2\CCc3ccccc32)cc1OC	none
CCOC(=O)c1sc(NC(C)=O)nc1C	none
CCOC(=O)Nc1cc(C(=O)OCC)c(C)nc1C	none (no result: KCNQ2 pot)
CCOC(=O)C1=C(C)N(C)C(=S)NC1c1ccc(Cl)cc1 (configuration not stated)	none
O=C(CSC1=NCCS1)Nc1nc2c(s1)CCCC2	none (no result: KCNQ2 pot)
Cc1cc(OCC(=O)NCC(O)c2ccccc2)c2c(C)cc(=O)oc2c1 (configuration not stated)	none
CCOC(=O)C1=C(COC(=O)Cc2ccccc2F)NC(=O)NC1C (configuration not stated)	none
Cc1ccc(-c2cc(C(=O)NCc3ccco3)c3ccccc3n2)o1	none (no result: KCNQ2 pot)
Cn1c(=O)c2c(ncn2CC(=O)OCC(=O)c2ccc(Cl)cc2)n(C)c1=O	none
O=C(/C=C/c1cccc(C(F)(F)F)c1)Nc1cccc(C(F)(F)F)c1	KCNQ2 block -8.2 | KCNQ2 inh conf inactive | KCNQ1 spec inactive | CHO parental ctr inactive
Cc1ccccc1C(=O)Oc1cccc(Nc2ncnc3ccccc23)c1	KCNQ2 block -9.6 | KCNQ2 inh conf inactive | KCNQ1 spec inactive | CHO parental ctr inactive
COc1ccc(CC(=O)NC(C)c2nnc(SCC(=O)Nc3nc(C)cs3)n2C)cc1 (configuration not stated)	none
Cc1sc2nc(SCC(=O)NCc3cccs3)[nH]c(=O)c2c1C	none
C=CCNC(=O)/C(C#N)=C/c1ccccc1Cl	KCNQ2 block -6.7 | KCNQ2 inh conf inactive | KCNQ1 spec inactive | CHO parental ctr inactive
CCn1c(SC(C)C(=O)NC2CCCc3ccccc32)nnc1-c1cccs1 (configuration not stated)	KCNQ2 block -8.36 | KCNQ2 inh conf inactive | KCNQ1 spec inactive | CHO parental ctr inactive
O=C(CCN1CCOCC1)c1ccc2c(c1)OCCO2	KCNQ2 block -7.41 | KCNQ2 inh conf inactive | KCNQ1 spec inactive | CHO parental ctr inactive
CCN1CCN(CCNC(=O)c2ccc(/C=C3/Sc4ccccc4N(Cc4ccccc4C)C3=O)cc2)CC1	KCNQ2 block -13.2 | KCNQ2 inh conf inactive | KCNQ1 spec inactive | CHO parental ctr inactive
C=CCn1c(SCC(=O)NCc2ccccc2)nnc1-c1ccccc1O	none (no result: KCNQ2 pot)
CCN1C(=O)/C(=C/N(C(C)=O)c2ccccc2)N(c2ccccc2)C1=S	KCNQ2 block -9.6 | KCNQ2 inh conf inactive | KCNQ1 spec inactive | CHO parental ctr inactive
CCC1CCCCN1C(=S)NC(=O)c1cccs1 (configuration not stated)	none
O=C(CSc1nc2ccc(Cl)cc2[nH]1)NCc1ccco1	none
CCN1CCN(C(=O)C2CCN(S(=O)(=O)N3CCC4(CC3)OCCO4)CC2)CC1	none (no result: KCNQ2 pot)
CC(C)Cn1c(=O)c(C(=O)Nc2ccccc2S(N)(=O)=O)c(O)c2ccccc21	none (no result: KCNQ2 pot)
COc1ccc(N=Cc2cccc(C)c2O)cc1Cl	none
COc1cc(OC)cc(C(=O)Nn2cc(C(=O)Nc3c(F)cccc3F)c3ccccc3c2=O)c1	KCNQ2 block -6.86 | KCNQ2 inh conf inactive | KCNQ1 spec inactive | CHO parental ctr inactive
CC1CN(S(=O)(=O)c2cccc(C(=O)Nc3ccccc3N3CCCCC3)c2)CC(C)O1 (configuration not stated)	KCNQ2 block -9.5 | KCNQ2 inh conf -29% | KCNQ1 spec inactive | CHO parental ctr inactive | KCNQ2 patch conf inactive
Cc1onc(-c2c(Cl)cccc2Cl)c1C(=O)N1CCOCC1	none
Cn1c(=O)c(=O)n(C)c2cc(S(=O)(=O)N3CCc4ccccc43)ccc21	none (no result: KCNQ2 pot)
O=C(C1=C[C@H](c2ccc(C(F)(F)F)cc2)C[C@H](OCCCCO)O1)N1CCN(Cc2ccc3c(c2)OCO3)CC1	none (no result: KCNQ2 pot)
NC(=O)C1CC(O)CN1c1nc(CN2CCOCC2)nc2scc(-c3ccccc3)c12 (configuration not stated)	KCNQ2 block -8.9 | KCNQ2 inh conf inactive | KCNQ1 spec inactive | CHO parental ctr inactive
Cc1ccc(Nc2nc(-c3ccccc3)cs2)nc1	none
CCN(CC)C(=O)c1cc2c(=O)c3cc(Cl)ccc3oc2nc1C	KCNQ2 block -7.4 | KCNQ2 inh conf -28% | KCNQ1 spec inactive | CHO parental ctr inactive | KCNQ2 patch conf active
COC(=O)c1ccc(C(c2c(N)n(CC(C)C)c(=O)[nH]c2=O)N2CCN(c3ccccc3)CC2)cc1 (configuration not stated)	none (no result: KCNQ2 pot)
O=C(NCC(c1ccco1)N1CCc2ccccc2C1)C(=O)Nc1ccccc1F (configuration not stated)	KCNQ2 block -6.98 | KCNQ2 inh conf -26.0% | KCNQ1 spec inactive | CHO parental ctr inactive | KCNQ2 patch conf inactive
CCN(CC)C(=O)CC(c1ccccc1)c1ccco1 (configuration not stated)	none (no result: KCNQ2 pot)
CCc1cc(C(=O)NCC2CCCO2)sc1C (configuration not stated)	none
CC(=O)Nc1ccc(C2(c3ccc(NC(C)=O)cc3)NC(=O)c3ccccc32)cc1	none (no result: KCNQ2 pot)
Cc1cc(C)c(NC(=O)C2CCCCN2C)c(C)c1 (configuration not stated)	none (no result: KCNQ2 pot)
N#CCCN1CCN(CCC#N)CC1	none (no result: KCNQ2 pot)
Brc1cccc(/C=N/Nc2nc(N3CCCCC3)nc(N3CCCCC3)n2)c1	KCNQ2 block -6.9 | KCNQ2 inh conf -19% | KCNQ1 spec inactive | CHO parental ctr inactive | KCNQ2 patch conf inactive
O=C(Nc1cccc(-c2csc(Nc3ccccc3)n2)c1)c1ccccc1	KCNQ2 block -6.8 | KCNQ2 inh conf inactive | KCNQ1 spec inactive | CHO parental ctr inactive
CCC(C(=O)Nc1ccccc1N1CCCC1)c1ccccc1 (configuration not stated)	KCNQ2 block -7.2 | KCNQ2 inh conf -36% | KCNQ1 spec inactive | CHO parental ctr inactive | KCNQ2 patch conf active
Cc1ccc(NC(=O)C2CCN(c3cnccn3)CC2)cc1	none (no result: KCNQ2 pot)
O=C(COC(=O)CNC(=O)c1ccccc1F)Nc1cccnc1Cl	none (no result: KCNQ2 pot)
CCOC(=O)c1c(CSc2ccccc2)oc2cc(Br)c(O)c(CN(C)C)c12	none
CCOc1ccc(-c2nc(CSCC(=O)NC3CC3)c(C)o2)cc1	none
Cc1ccccc1OCC(=O)Nc1cc(Cl)ccc1Oc1ccccc1	KCNQ2 block -7.4 | KCNQ2 inh conf -26% | KCNQ1 spec inactive | CHO parental ctr inactive | KCNQ2 patch conf inactive
COc1ccc(CCN2CC(C(=O)N(C)CCOc3ccccc3)CCC2=O)cc1 (configuration not stated)	none (no result: KCNQ2 pot)
CCOC(=O)C1=NNC(C(=O)c2ccccc2)C1c1ccc(Cl)cc1 (configuration not stated)	KCNQ2 block -8.8 | KCNQ2 inh conf -18% | KCNQ1 spec inactive | CHO parental ctr inactive | KCNQ2 patch conf inactive
COc1cc(N)c(Cl)cc1NC(=O)c1ccccc1	none
COc1ccc(CCNC(=O)c2ccc3c(c2)N(Cc2ccc(F)cc2)CCS3)c(OC)c1	KCNQ2 block -8.1 | KCNQ2 inh conf inactive | KCNQ1 spec inactive | CHO parental ctr inactive

Screening results as filed in PubChem BioAssay.
